IL-1B inflam inh = qHTS for Inhibitors of Inflammasome Signaling: IL-1-beta AlphaLISA Primary Screen. THP-1 LPS/ATP IL-1B secretion, AlphaLISA, 16 h; active compounds read low. activity change, % at 57.5 µM. hit rate 4.7% among 360,000; in the data active = activity change below about -50%; inconclusive = mostly about -30% to -49%
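THP-1 cells pretreated 1 hr with compounds (up to 57.5 uM final), then stimulated with LPS (250 ng/mL final) plus ATP (1.25 mM final); secreted IL-1B measured by AlphaLISA after 16 hr, decreased signal indicating inhibition.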
TDP1 cell noCPT = qHTS for Inhibitors of human tyrosyl-DNA phosphodiesterase 1 (TDP1): qHTS in cells in absence of CPT | Potency, µM (highest dose often 46.2 µM), for the others: at the top dose activity change, negative = growth inhibition, usual class: inhibitors | AID 686978, 2013 | DT40 Tdp1-/- hTDP1 cells, no CPT, ATP luminescence, 48 h | hit rate 15% among 420,000; also: potency is read from the fitted curve at half-maximal effect; nearly all actives have a fitted effect of over 55% in size
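Cells were dispensed at 400 per well, compounds added by pin tool, plates incubated ≥48 hr at 37 °C, then CellTiter-Glo added for 30 min at room temperature before luminescence reading. Line: DT40 Tdp1-/- complemented with hTDP1; camptothecin omitted.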
HT1080-NT tox = qHTS for induction of synthetic lethality in tumor cells producing 2HG: qHTS for the HT-1080-NT fibrosarcoma cell line; HT-1080-NT fibrosarcoma viability, CellTiter-Glo ATP luminescence, 48 h; AID 686970, 2013; hit rate 1.6% among 360,000; Potency, µM (top dose mostly 46.1 µM), without a hit: at the top dose activity, negative = less viability, most hits filed as cytotoxic;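 also: NT is the 2HG producing partner of a matched IDH1 knockdown line; potency is read from the fitted curve at half-maximal effect; 0% = DMSO-treated cells and -100% = media-only wells without cells; nearly all actives have a fitted effect of over 55% in size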
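HT-1080-NT fibrosarcoma cells (2HG-overproducing), 750 cells/well in RPMI with 5% FBS, dosed after 2 h and incubated 48 h at 37C. CellTiter-Glo luminescence normalized to DMSO and no-cell wells; concentration-response curves fitted and classed.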
HT1080 IDH1KD tx = qHTS for induction of synthetic lethality in tumor cells producing 2HG: qHTS for the HT-1080-IDH1KD cell line. HT-1080 IDH1 knockdown viability, ATP luminescence, 48 h. Potency, µM (titrated, usually from 46.1 µM), inactives show top-dose activity, negative = toxicity, hits mostly cytotoxic. hit rate 2% among 360,000. AID 686971, 2013;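 also: potency is read from the fitted curve at half-maximal effect; 0% = DMSO wells and -100% = cell-free medium wells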
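Luminescent ATP read-out (CellTiter-Glo, 10 min at room temperature) after 48 h compound exposure at 37 °C gave viability of IDH1-knockdown HT-1080 cells. Activity was normalised to DMSO and cell-free wells, then fitted as concentration-response curves.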
TDP1 cell CPT = qHTS for Inhibitors of human tyrosyl-DNA phosphodiesterase 1 (TDP1): qHTS in cells in presence of CPT; chicken DT40 Tdp1-/-;hTDP1 cells + 20 nM CPT, ATP luminescence, 48 h; Potency, µM (highest dose often 46.2 µM), inactives show at the top dose activity change, negative = growth inhibition, usual class: inhibitors; hit rate 12% among 420,000; AID 686979, 2013; also: potency is read from the fitted curve at half-maximal effect; nearly all actives have a fitted effect of over 55% in size
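Chicken DT40 Tdp1-/- cells complemented with human TDP1, 400 cells/well, exposed to compounds plus 20 nM camptothecin for at least 48 h at 37 C; viability read as ATP content by CellTiter-Glo luminescence.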
* marks the source's active call; other numbers are inactive results; i = inactive; ? = inconclusive; / = no result given. Only some compounds are listed: those with a hit (about 19% of all), similar ones and a draw of the others. Unless noted, calls follow the shape of the dose curve; as a rule, active = well fitted curve in the direction sought with a large enough effect; inconclusive = small, poorly fitted or top-dose-only effect, or another doubt; inactive = no such curve, though single readings can be large; an effect the other way counts as inactive or inconclusive. Unless noted, % is scaled to controls: 0 for no effect and ±100 for the full control effect.

SMILES | IL-1B inflam inh | TDP1 cell noCPT | HT1080-NT tox | HT1080 IDH1KD tx | TDP1 cell CPT
O=C(CCCn1c(=O)c2cccn2c2ccccc21)Nc1cccc(Cl)c1 | / | 18µM* | / | / | ?
COc1ccc(C)c2sc(N(Cc3cccnc3)C(C)=O)nc12 | / | -45% | / | / | ?
CCCN1C(=O)/C(=C/c2cc(C)n(C)c2C)SC1=Nc1ccc(OC)cc1 | -15 | 9.2µM* | ? | -22% | 13µM*
O=C(Nc1ccc(Oc2cccc(C(F)(F)F)c2)nc1)c1cccs1 | -78* | 16µM* | -19% | ? | 21µM*
COc1ccc(C(=O)Nc2cc(-c3nn4c(C)nnc4s3)ccc2C)cc1 | 21 | -17% | -14% | -8% | -25%
O=[N+]([O-])c1cc(C(F)(F)F)ccc1NCCCCNS(=O)(=O)c1ccc2ccccc2c1 | 10 | 23µM* | -5% | ? | 21µM*
CCS(=O)(=O)NCC(c1ccco1)N1CCN(c2ccc(OC)cc2)CC1 (stereo unspecified) | / | 17% | / | / | 12%
O=C(O)C1CCCN1c1nc(-c2ccc(Cl)c(Cl)c2)cc(C(F)(F)F)n1 (stereo unspecified) | 0 | 21µM* | -18% | -3% | 15µM*
O=C(NCCN1CCOCC1)C1CCC(CNS(=O)(=O)c2ccc(Cl)cc2)CC1 (stereo unspecified) | -4 | ? | 3% | -3% | ?
COc1ccc(-c2nc3ncccc3o2)cc1NC(=O)c1ccco1 | -12 | ? | 10% | 9% | ?
COc1ccc(NS(=O)(=O)c2ccc(NC(=O)c3ccc(CN4CCOCC4)cc3)cc2)cc1 | ? | 23µM* | -32% | ? | 18µM*
Cc1ccc(C2CC2c2n[nH]c(=S)n2-c2cccc(Cl)c2)cc1 (stereo unspecified) | 31 | 23µM* | -11% | -15% | ?
O=C(NC(Cc1ccc(O)cc1)C(=O)N=Nc1c(O)[nH]c2ccccc12)c1ccccc1 (stereo unspecified) | -2 | -19% | 6% | 15% | -3%
CN(CCO)c1ccc(-c2nn(C)c(=O)c3ccccc23)cc1[N+](=O)[O-] | -16 | 8.2µM* | 1% | -1% | ?
Cc1ccc(S(=O)(=O)NC(C(=O)Oc2cc3oc(=O)cc(C)c3cc2Cl)C(C)C)cc1 (stereo unspecified) | -21 | ? | 0% | 1% | -3%
CS(=O)(=O)/C(C#N)=C/c1cccn1S(=O)(=O)c1cccc2ccccc12 | 29 | 16µM* | 11% | -3% | 16µM*
CCN1CCN(c2ncc3c(n2)CC(c2ccc(OC)c(OC)c2)CC3=O)CC1 (stereo unspecified) | 12 | 15µM* | 11µM* | 13µM* | 23µM*
CCOC(=O)CN1C(=O)N[C@@H](CCc2ccccc2)[C@H](C(C)=O)[C@H]1C | -6 | -16% | -3% | 3% | ?
Cc1cccc(C)c1NC(=O)C(c1ccc([N+](=O)[O-])cc1)N(C)C(=O)c1ccccn1 (stereo unspecified) | -8 | 3.3µM* | -3% | 0% | 6.5µM*
O=C(NCCCN1CCOCC1)c1cc(S(=O)(=O)N2CCOCC2)ccc1Cl | 0 | 3% | 1% | 16% | -1%
Cc1ccc(C)c(Cn2c3ccccc3c3cnn(CC(=O)NCC(C)c4ccccc4)c(=O)c32)c1 (stereo unspecified) | / | 23µM* | / | / | 13µM*
COc1cc2c3c(c1)C(C)CC(C)(C)N3C(=O)C2=O (stereo unspecified) | -4 | 5.2µM* | -5% | -3% | 2.6µM*
Cc1cccc(-c2nc(=S)c3c(o2)CCCC3)c1 | -2 | ? | 15% | 22% | ?
CN(CCCNC(=O)Cn1ncc2c([nH]c3ccccc32)c1=O)Cc1ccccc1 | / | -25% | / | / | -7%
O=C(COc1ccc(Br)cc1)Nc1ccc([N+](=O)[O-])cn1 | -6 | -1% | 16% | 14% | -12%
SMILES | IL-1B inflam inh | TDP1 cell noCPT | HT1080-NT tox | HT1080 IDH1KD tx | TDP1 cell CPT
CCOc1ccc(NC(=O)CN(C)C(=O)c2ccc(N3CCCCC3)c([N+](=O)[O-])c2)cc1OCC | -12 | ? | 4% | 2% | ?
CCn1cc2nc(SCC(=O)Nc3ccc(C)cc3)n(Cc3ccc(C)cc3)c(=O)c2n1 | / | 13µM* | / | / | 21µM*
COc1cc(OC)cc(C(=O)NCC(=O)Nc2ccc(OC)c(Cl)c2)c1 | -14 | -1% | -1% | -9% | 18%
CCN(C(=O)CSc1cc(C)c2ccc(OC)cc2n1)C1CCS(=O)(=O)C1 (stereo unspecified) | -11 | -17% | -12% | -6% | 2%
CS(=O)(=O)N(CC(=O)NC1CC2CCC1C2)c1ccc(Oc2ccccc2)cc1 (stereo unspecified) | ? | ? | -1% | -23% | -11%
O=c1c2oc3ccccc3c2n(Cc2cccc(Cl)c2)c(=O)n1Cc1ccco1 | / | 16µM* | / | / | 16µM*
Fc1ccc(/C=C/c2nccc3ccccc23)cc1 | / | 14µM* | / | / | 7.1µM*
CCN(CC)C(=O)c1sc2c(c1C)c(=O)n(Cc1ccccc1)c(=O)n2CC(=O)Nc1ccc(OC)cc1 | / | -19% | / | / | ?
CCN(CC)C(=O)Cn1c(=O)n(-c2ccc(Cl)c(Cl)c2)c(=O)c2c(C)c(C(=O)N(CC)CC)sc21 | / | 16% | / | / | 6%
CN(CC(=O)Nc1ccccc1C(F)(F)F)C(=O)COc1ncnc2ccccc12 | 21 | 10% | -2% | 5% | 2%
Cc1c(C)c2ccc(OC(C)C(=O)NCCCN3CCOCC3)c(C)c2oc1=O (stereo unspecified) | 19 | 19% | 1% | 16% | 9%
COc1ccc(NCc2nnc(-c3ccccc3)o2)cc1 | -3 | -23% | -16% | 4% | -25%
CCCc1n(CC)c2ccccc2[n+]1CC(O)COC1CCCCC1 (stereo unspecified) | 5 | 4.1µM* | -19% | 2% | 5.2µM*
Fc1ccc(N2CCN(c3ncnc4[nH]ncc34)CC2)cc1 | / | -22% | / | / | -28%
Cc1ccc(C(=O)NC(=S)Nc2cccc3nsnc23)cc1 | 23 | -19% | 1% | 2% | -15%
Cc1cc(C(=O)Nc2ccc(Nc3ccccc3)cc2)ccc1[N+](=O)[O-] | -65* | 4.6µM* | -25% | ? | 3.3µM*
